Results as given in the supplement of paper PMC7411054.
Counter-ions that a name gives are not always drawn.

How the values were obtained:
Assay in all cases: phenotypically active (imaging signature differs from DMSO and reproducible) at any of 0.3-9 uM (binary (1 = active, 0 = inactive)); higher = active
Settings in all cases: treatment time: 24 h
A549-ACTB-RAB5A = system: A549-ACTB-RAB5A
Method in brief: (§1)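 Live-cell features were measured per well and normalised to solvent control wells after fifteen gene-edited A549, HepG2 and WPMY1 reporter lines had been treated for 24 h at 0.3, 1, 3 or 9 µM in four wells each. A condition was deviating when ≥3 of 4 wells sat beyond the 95th percentile of control Euclidean distances. It was reproducible when the median replicate Pearson correlation exceeded the 95th percentile of non-replicates. Phenotypic activity demanded both.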

A549-CANX-COX4 = system: A549-CANX-COX4
Method in brief: as §1

A549-GM130-SQSTM1 = system: A549-GM130-SQSTM1
Method in brief: as §1

A549-TP53BP1-CLTA = system: A549-TP53BP1-CLTA
Method in brief: as §1

A549-TUBA1B-RELA = system: A549-TUBA1B-RELA
Method in brief: as §1

HepG2-ACTB-RAB5A = system: HepG2-ACTB-RAB5A
Method in brief: as §1

HepG2-CANX-COX4 = system: HepG2-CANX-COX4
Method in brief: as §1

HepG2-GM130-SQSTM1 = system: HepG2-GM130-SQSTM1
Method in brief: as §1

HepG2-TP53BP1-CLTA = system: HepG2-TP53BP1-CLTA
Method in brief: as §1

HepG2-TUBA1B-RELA = system: HepG2-TUBA1B-RELA
Method in brief: as §1

WPMY1-ACTB-RAB5A = system: WPMY1-ACTB-RAB5A
Method in brief: as §1

WPMY1-CANX-COX4 = system: WPMY1-CANX-COX4
Method in brief: as §1

WPMY1-GM130-SQSTM1 = system: WPMY1-GM130-SQSTM1
Method in brief: as §1

WPMY1-TP53BP1-CLTA = system: WPMY1-TP53BP1-CLTA
Method in brief: as §1

WPMY1-TUBA1B-RELA = system: WPMY1-TUBA1B-RELA
Method in brief: as §1

Measured: phenotypically active

COCc1nc2c([nH]1)c(=O)n(C)c(=O)n2CC(C)C
inactive: A549-ACTB-RAB5A 0 | A549-CANX-COX4 0 | A549-GM130-SQSTM1 0 | A549-TP53BP1-CLTA 0 | A549-TUBA1B-RELA 0 | HepG2-ACTB-RAB5A 0 | HepG2-CANX-COX4 0 | HepG2-GM130-SQSTM1 0 | HepG2-TP53BP1-CLTA 0 | HepG2-TUBA1B-RELA 0 | WPMY1-ACTB-RAB5A 0 | WPMY1-CANX-COX4 0 | WPMY1-GM130-SQSTM1 0 | WPMY1-TP53BP1-CLTA 0 | WPMY1-TUBA1B-RELA 0

CC(C)C(=O)c1c(C(C)C)nn2ccccc12 [Ibudilast]
inactive: A549-ACTB-RAB5A 0 | A549-CANX-COX4 0 | A549-GM130-SQSTM1 0 | A549-TP53BP1-CLTA 0 | A549-TUBA1B-RELA 0 | HepG2-ACTB-RAB5A 0 | HepG2-CANX-COX4 0 | HepG2-GM130-SQSTM1 0 | HepG2-TP53BP1-CLTA 0 | HepG2-TUBA1B-RELA 0 | WPMY1-ACTB-RAB5A 0 | WPMY1-CANX-COX4 0 | WPMY1-GM130-SQSTM1 0 | WPMY1-TP53BP1-CLTA 0 | WPMY1-TUBA1B-RELA 0

C/C=C(/C(=C/C)c1ccc(O)cc1)c1ccc(O)cc1 [dienestrol]
inactive: A549-ACTB-RAB5A 0 | A549-CANX-COX4 0 | A549-GM130-SQSTM1 0 | A549-TP53BP1-CLTA 0 | A549-TUBA1B-RELA 0 | HepG2-ACTB-RAB5A 0 | HepG2-CANX-COX4 0 | HepG2-GM130-SQSTM1 0 | HepG2-TP53BP1-CLTA 0 | HepG2-TUBA1B-RELA 0 | WPMY1-ACTB-RAB5A 0 | WPMY1-CANX-COX4 0 | WPMY1-GM130-SQSTM1 0 | WPMY1-TP53BP1-CLTA 0 | WPMY1-TUBA1B-RELA 0

CC(C)(C)NC[C@H](O)c1ccc(O)c(CO)c1 [levalbuterol]
inactive: A549-ACTB-RAB5A 0 | A549-CANX-COX4 0 | A549-GM130-SQSTM1 0 | A549-TP53BP1-CLTA 0 | A549-TUBA1B-RELA 0 | HepG2-ACTB-RAB5A 0 | HepG2-CANX-COX4 0 | HepG2-GM130-SQSTM1 0 | HepG2-TP53BP1-CLTA 0 | HepG2-TUBA1B-RELA 0 | WPMY1-ACTB-RAB5A 0 | WPMY1-CANX-COX4 0 | WPMY1-GM130-SQSTM1 0 | WPMY1-TP53BP1-CLTA 0 | WPMY1-TUBA1B-RELA 0

CN(C)CCCSc1ccccc1NC(=O)/C=C/c1ccccc1 [Cinanserin hydrochloride]
inactive: A549-ACTB-RAB5A 0 | A549-CANX-COX4 0 | A549-GM130-SQSTM1 0 | A549-TP53BP1-CLTA 0 | A549-TUBA1B-RELA 0 | HepG2-ACTB-RAB5A 0 | HepG2-CANX-COX4 0 | HepG2-GM130-SQSTM1 0 | HepG2-TP53BP1-CLTA 0 | HepG2-TUBA1B-RELA 0 | WPMY1-ACTB-RAB5A 0 | WPMY1-CANX-COX4 0 | WPMY1-GM130-SQSTM1 0 | WPMY1-TP53BP1-CLTA 0 | WPMY1-TUBA1B-RELA 0

C=CCc1ccccc1OC[C@@H](O)CNC(C)C [Alprenolol hydrochloride]
inactive: A549-ACTB-RAB5A 0 | A549-CANX-COX4 0 | A549-GM130-SQSTM1 0 | A549-TP53BP1-CLTA 0 | A549-TUBA1B-RELA 0 | HepG2-ACTB-RAB5A 0 | HepG2-CANX-COX4 0 | HepG2-GM130-SQSTM1 0 | HepG2-TP53BP1-CLTA 0 | HepG2-TUBA1B-RELA 0 | WPMY1-ACTB-RAB5A 0 | WPMY1-CANX-COX4 0 | WPMY1-GM130-SQSTM1 0 | WPMY1-TP53BP1-CLTA 0 | WPMY1-TUBA1B-RELA 0

O=C(O)CCCC[C@@H]1SC[C@@H]2NC(=O)N[C@@H]21 [Biotin]
inactive: A549-ACTB-RAB5A 0 | A549-CANX-COX4 0 | A549-GM130-SQSTM1 0 | A549-TP53BP1-CLTA 0 | A549-TUBA1B-RELA 0 | HepG2-ACTB-RAB5A 0 | HepG2-CANX-COX4 0 | HepG2-GM130-SQSTM1 0 | HepG2-TP53BP1-CLTA 0 | HepG2-TUBA1B-RELA 0 | WPMY1-ACTB-RAB5A 0 | WPMY1-CANX-COX4 0 | WPMY1-GM130-SQSTM1 0 | WPMY1-TP53BP1-CLTA 0 | WPMY1-TUBA1B-RELA 0

COc1ccc2c3c([nH]c2c1)[C@H]1C[C@H]2[C@H](C[C@@H](O)[C@H](OC)[C@H]2C(=O)O)CN1CC3 [Reserpinic acid hydrochloride]
inactive: A549-ACTB-RAB5A 0 | A549-CANX-COX4 0 | A549-GM130-SQSTM1 0 | A549-TP53BP1-CLTA 0 | A549-TUBA1B-RELA 0 | HepG2-ACTB-RAB5A 0 | HepG2-CANX-COX4 0 | HepG2-GM130-SQSTM1 0 | HepG2-TP53BP1-CLTA 0 | HepG2-TUBA1B-RELA 0 | WPMY1-ACTB-RAB5A 0 | WPMY1-CANX-COX4 0 | WPMY1-GM130-SQSTM1 0 | WPMY1-TP53BP1-CLTA 0 | WPMY1-TUBA1B-RELA 0

CC1Cc2ccccc2N1NC(=O)c1ccc(Cl)c(S(N)(=O)=O)c1 (stereo not given) [indapamide]
inactive: A549-ACTB-RAB5A 0 | A549-CANX-COX4 0 | A549-GM130-SQSTM1 0 | A549-TP53BP1-CLTA 0 | A549-TUBA1B-RELA 0 | HepG2-ACTB-RAB5A 0 | HepG2-CANX-COX4 0 | HepG2-GM130-SQSTM1 0 | HepG2-TP53BP1-CLTA 0 | HepG2-TUBA1B-RELA 0 | WPMY1-ACTB-RAB5A 0 | WPMY1-CANX-COX4 0 | WPMY1-GM130-SQSTM1 0 | WPMY1-TP53BP1-CLTA 0 | WPMY1-TUBA1B-RELA 0

CC(C)[N@+]1(C)[C@@H]2CC[C@H]1C[C@@H](OC(=O)C(CO)c1ccccc1)C2 (stereo not given in full) [ipratropium]
inactive: A549-ACTB-RAB5A 0 | A549-CANX-COX4 0 | A549-GM130-SQSTM1 0 | A549-TP53BP1-CLTA 0 | A549-TUBA1B-RELA 0 | HepG2-ACTB-RAB5A 0 | HepG2-CANX-COX4 0 | HepG2-GM130-SQSTM1 0 | HepG2-TP53BP1-CLTA 0 | HepG2-TUBA1B-RELA 0 | WPMY1-ACTB-RAB5A 0 | WPMY1-CANX-COX4 0 | WPMY1-GM130-SQSTM1 0 | WPMY1-TP53BP1-CLTA 0 | WPMY1-TUBA1B-RELA 0

Brc1c(Br)c(Br)c2[nH]nnc2c1Br
inactive: A549-ACTB-RAB5A 0 | A549-CANX-COX4 0 | A549-GM130-SQSTM1 0 | A549-TP53BP1-CLTA 0 | A549-TUBA1B-RELA 0 | HepG2-ACTB-RAB5A 0 | HepG2-CANX-COX4 0 | HepG2-GM130-SQSTM1 0 | HepG2-TP53BP1-CLTA 0 | HepG2-TUBA1B-RELA 0 | WPMY1-ACTB-RAB5A 0 | WPMY1-CANX-COX4 0 | WPMY1-GM130-SQSTM1 0 | WPMY1-TP53BP1-CLTA 0 | WPMY1-TUBA1B-RELA 0

CCCCC1=NC2(CCCC2)C(=O)N1Cc1ccc(-c2ccccc2-c2nnn[nH]2)cc1 [irbesartan]
inactive: A549-ACTB-RAB5A 0 | A549-CANX-COX4 0 | A549-GM130-SQSTM1 0 | A549-TP53BP1-CLTA 0 | A549-TUBA1B-RELA 0 | HepG2-ACTB-RAB5A 0 | HepG2-CANX-COX4 0 | HepG2-GM130-SQSTM1 0 | HepG2-TP53BP1-CLTA 0 | HepG2-TUBA1B-RELA 0 | WPMY1-ACTB-RAB5A 0 | WPMY1-CANX-COX4 0 | WPMY1-GM130-SQSTM1 0 | WPMY1-TP53BP1-CLTA 0 | WPMY1-TUBA1B-RELA 0

CCO[C@@H](Cc1ccc(OCCc2ccc(OS(C)(=O)=O)cc2)cc1)C(=O)O [Tesaglitazar]
inactive: A549-ACTB-RAB5A 0 | A549-CANX-COX4 0 | A549-GM130-SQSTM1 0 | A549-TP53BP1-CLTA 0 | A549-TUBA1B-RELA 0 | HepG2-ACTB-RAB5A 0 | HepG2-CANX-COX4 0 | HepG2-GM130-SQSTM1 0 | HepG2-TP53BP1-CLTA 0 | HepG2-TUBA1B-RELA 0 | WPMY1-ACTB-RAB5A 0 | WPMY1-CANX-COX4 0 | WPMY1-GM130-SQSTM1 0 | WPMY1-TP53BP1-CLTA 0 | WPMY1-TUBA1B-RELA 0

CC1=C(CC(=O)O)c2cc(F)ccc2/C1=C\c1ccc(S(C)=O)cc1 (stereo not given) [sulindac]
inactive: A549-ACTB-RAB5A 0 | A549-CANX-COX4 0 | A549-GM130-SQSTM1 0 | A549-TP53BP1-CLTA 0 | A549-TUBA1B-RELA 0 | HepG2-ACTB-RAB5A 0 | HepG2-CANX-COX4 0 | HepG2-GM130-SQSTM1 0 | HepG2-TP53BP1-CLTA 0 | HepG2-TUBA1B-RELA 0 | WPMY1-ACTB-RAB5A 0 | WPMY1-CANX-COX4 0 | WPMY1-GM130-SQSTM1 0 | WPMY1-TP53BP1-CLTA 0 | WPMY1-TUBA1B-RELA 0
